Hits are enriched below; roughly 9.4% of the tested compounds scored in any of these assays.
SMN2 splice enh: enhancers of SMN2 splice variant expression. HEK293 SMN2-luciferase splicing reporter, luminescence, 30-36 h. Potency, µM (titrated, usually from 46.1 µM), inactives show at the top dose activity change, positive = activation, usual class: activators. 210,000 compounds, 2.8% hits. AID 1458; further: % of control where 0% means no effect; nearly all actives have a fitted effect of over 55% in size
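qHTS luciferase splicing reporter: luminescence rises when SMN2 exon 7 is included in transfected HEK293 cells. Compound exposure lasted 30-36 h at 37C, with 4.5 mM final sodium butyrate as control, followed by a ONE-Glo read.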
NPC1 prom act: activates the NPC1 promoter | Potency, µM (highest dose often 9.22 µM), without a hit: at the top dose activation, hits mostly activators | 320,000 compounds, 2.4% hits | AID 485313 | Huh7 NPC1 promoter luciferase reporter, 24 h; further: % of control where 0% means no effect; nearly all actives have a fitted effect of over 60% in size
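Quantitative HTS used a cell-based reporter: Huh7 cells stably bearing the NPC1 promoter upstream of luciferase were treated with compounds for 24 h, and promoter activation was read as luminescence.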
FLuc counter: counter-screen for miR-21 project: firefly luciferase inhibitors or activators; Potency, µM (top dose mostly 57.5 µM), for the others: at the highest dose activity change, negative = inhibition, usual class: inhibitors; purified FLuc, Km substrates, luminescence inhibition; 360,000 compounds, 6.9% hits; P08659;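 further: plate controls were vehicle for no effect and reference inhibitor for full effect; nearly all actives have a fitted effect of over 55% in size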
Target sequence (P08659 whole entry, looked up): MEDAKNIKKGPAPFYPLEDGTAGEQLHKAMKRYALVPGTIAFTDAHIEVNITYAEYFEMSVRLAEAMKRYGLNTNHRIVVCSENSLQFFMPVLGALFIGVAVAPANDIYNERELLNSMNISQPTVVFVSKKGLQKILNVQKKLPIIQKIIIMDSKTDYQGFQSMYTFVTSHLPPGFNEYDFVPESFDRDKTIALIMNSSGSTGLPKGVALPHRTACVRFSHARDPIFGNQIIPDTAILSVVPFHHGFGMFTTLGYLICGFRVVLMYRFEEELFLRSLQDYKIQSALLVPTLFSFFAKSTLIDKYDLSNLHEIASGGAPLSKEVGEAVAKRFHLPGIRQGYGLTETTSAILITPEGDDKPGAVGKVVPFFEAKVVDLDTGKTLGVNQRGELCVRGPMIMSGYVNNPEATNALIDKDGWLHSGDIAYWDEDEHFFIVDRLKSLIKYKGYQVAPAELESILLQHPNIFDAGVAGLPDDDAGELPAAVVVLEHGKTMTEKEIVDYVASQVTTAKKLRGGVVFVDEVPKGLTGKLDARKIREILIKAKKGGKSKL
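Purified P. pyralis luciferase (10nM final) with 10uM D-luciferin and 10uM ATP (Km levels) in 50mM Tris acetate pH 7.5, 10mM Mg acetate, 0.01% Tween-20, 0.05% BSA; qHTS 6-point titration, ~60 µM downward; luminescence read.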
Rab9 prom act: Rab9 promoter activation; Huh7 Rab9 promoter-luciferase reporter, luminescence, 24 h; Potency, µM (doses to about 9.22 µM), for inactives: at the top dose activation, negative = inhibition, actives largely listed as activators; 320,000 compounds, 2.8% hits; AID 485297; further: % of control where 0% means no effect; nearly all actives have a fitted effect of over 60% in size
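Cell-based reporter: Huh7 stable for Rab9 promoter-driven luciferase, plated in reduced-serum medium with 10% FBS at 1500 cells/well, compound-treated 24 h at 37 °C, luminescence read after 10 min reagent.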
ELG1 repair inh: inhibitors of ELG1-dependent DNA repair in HEK293T cells. HEK293T ELG1-luciferase reporter, luminescence, 16 h; DNA damage induced by 5-fluorouridine. Potency, µM (highest dose often 46.1 µM), for the others: top-dose activity change, negative = inhibition, hits mostly inhibitors. 330,000 compounds, 2.3% hits. AID 504467; further: on the % scale 0 is the no-effect control and ±100 the full control effect; nearly all actives have a fitted effect of over 55% in size
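DMSO vehicle served as the neutral condition. Each well held 2,000 cells given 5-fluorouridine plus compound; after 16 hr at 37 °C/5% CO2, ONE-Glo was added and luciferase measured 30 min later.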
ELG1 genotoxic: induces genotoxicity in HEK293T cells with luciferase-tagged ELG1; HEK293T ELG1-luciferase reporter, luminescence, 16 h; Potency, µM (highest dose often 46 µM), inactives show top-dose activity change, positive = activation, hits mostly activators; 330,000 compounds, 1.3% hits; AID 504466; further: % of control where 0% means no effect; nearly all actives have a fitted effect of over 60% in size
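ELG1-luciferase HEK293T cells, 2,000/well; compound pinned in; 16 hr, 37 °C, 5% CO2; ONE-Glo, 30 min RT; luminescence on CCD imager.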
Active calls of the source: *; ? = inconclusive; nt = no result given; [ ] = dose if it differs, or a comment. The call rests on the fitted dose curve; in most records, active means well fitted curve in the direction sought with a large enough effect; inconclusive means small, poorly fitted or top-dose-only effect, or another doubt; inactive means no such curve, though single readings can be large; an effect the other way counts as inactive or inconclusive. Potency means the concentration at half of the fitted maximal effect.

SMILES | SMN2 splice enh | NPC1 prom act | FLuc counter | Rab9 prom act | ELG1 repair inh | ELG1 genotoxic
COc1ccc(CCNC(=O)CS(=O)(=O)c2cn(CC(=O)N3CCOCC3)c3ccccc23)cc1OC | -28% | -1% | -1% | -10% | -4% | 0%
Cc1ccc(NCc2ccc(C)s2)cc1 | nt | 18% | 21µM* | 18% | 21% | 13%
CCOC(=O)CN1C(=O)S/C(=C/C=C/c2ccc(N(C)C)cc2)C1=O | ? | ? | 4.8µM* | 3.5µM* | ? | ?
CCN(CCCNC(=O)CCc1nc(-c2ccc(OC)cc2)no1)c1cccc(C)c1 | -46% | -4% | 6% | -3% | 18µM* | -14%
COCCn1c(C)cc(C(=O)CSc2nc3ccccc3o2)c1C | 7.9µM* | 0.63µM* | 1.3µM* | 0.35µM* | ? | ?
C=CC[C@@H](CC(=O)N(CCO)Cc1ccccc1)C(=O)N[C@H](C)COC(=O)[C@@H](CC=C)Cc1ccc(F)cc1 | nt | nt | nt | nt | ? | -7%
COc1ccc2c(C(=O)NCCCCO)c(-c3ccc(S(C)(=O)=O)cc3)sc2c1 | nt | nt | nt | nt | -9% | -4%
Cc1cc(N2CCN(C(=O)c3ccco3)CC2)n2nc(-c3cccc(F)c3)cc2n1 | -12% | 0% | ? | 4% | 16µM* | -20%
Cc1cc(/C=C2\C(=N)N3C(SCc4ccccc4)=NSC3=NC2=O)c(C)n1Cc1ccccc1 | -10% | -1% | 21µM* | -1% | 0% | 0%
O=C(/C=C/c1cccs1)NC(=S)NNC(=O)c1ccccc1O | -70% | -36% | ? | -41% | ? | -8%
O=C(CCCN1C(=O)/C(=C\c2ccccc2)SC1=S)Nc1cccc(C(=O)O)c1 | nt | 2% | ? | 3% | -6% | 0%
CN(c1ccccc1)S(=O)(=O)c1cccc(C(=O)NNC(=O)c2ccccc2)c1 | -59% | -12% | -18% | 0% | ? | -6%
O=C(Nc1ccc(N2CCCCC2)cc1)c1ccc2c(c1)OCCO2 | -24% | ? | 1.7µM* | 1.4µM* | ? | 3%
COc1cc(SC)ccc1C(=O)Nc1ncc(Cl)cc1Cl | 13µM* | 4µM* | 2.4µM* | 1.6µM* | ? | ?
Cc1cc(C)nc(SCc2ccc(Cl)cc2)n1 | nt | -1% | 2% | -2% | 1% | 7%
COc1ccc(-c2cn3ccccc3n2)cc1OC | 18µM* | 3.2µM* | 3.4µM* | 3.2µM* | ? | ?
O=C1O[C@@H]([C@@H](O)CO)[C@@H](O)[C@H]1O | 2%[20.6 µM] | nt | nt | nt | nt | nt
COC(=O)C1(C(=O)OC)CC2=CCC3C(=O)N(c4ccccc4)C(=O)C3C2Cc2ccccc2[C@@H]1C[N+](=O)[O-] (some centres not stated) | 3% | nt | nt | nt | nt | nt
COc1ccc(C(=O)N/C(N)=N/c2nc3ccccc3o2)cc1 | -23% | 23% | -8% | 20% | ? | 3%
CC(C)(C)OC(=O)N1CCC(c2c(C(=O)N3CCN(C(=O)c4ccco4)CC3)cnn2-c2ccccc2)CC1 | nt | nt | 3% | nt | nt | nt
Cc1ccc(-c2cc(C(=O)Nc3cc(C)ccc3O)no2)cc1 | nt | ? | ? | ? | ? | 9%
CCOC(=O)c1cnc2c(-c3ccccc3)cnn2c1N | 10µM* | 0.63µM* | 0.6µM* | 0.5µM* | ? | ?
N=c1nc(N)nc2n1NC(c1ccc(F)cc1)=CS2 | 20% | -1% | 15µM* | -2% | ? | 16%
Cc1ccc2nc(-c3ccsc3)c(Nc3ccc(Cl)cc3)n2c1 | -5% | nt | -5% | nt | nt | nt
O=C(COc1ccc(Br)cc1Cl)NC(=S)Nc1ccccn1 | nt | ? | 1.1µM* | ? | ? | 1.6µM*
SMILES | SMN2 splice enh | NPC1 prom act | FLuc counter | Rab9 prom act | ELG1 repair inh | ELG1 genotoxic
COc1cccc(OCc2ccc(Cl)cc2)c1C#N | nt | 0.71µM* | 0.54µM* | 0.56µM* | ? | ?
COc1cccc(N2CCN(C(=O)c3cc(-c4ccc(F)cc4)[nH]c3C)CC2)c1 | nt | 1% | 2% | -3% | 21µM* | -4%
Oc1ccc(N=Cc2ccc(OCc3ccccc3)cc2)cc1 | nt | -4% | 13µM* | -3% | ? | ?
CCn1c(-c2cc(-c3ccc(OC(C)C)cc3)nc3ccccc23)n[nH]c1=S | 23% | ? | 0.6µM* | ? | ? | 2%
O=c1cc(O)c2sc3nc(C(F)(F)F)c4c(c3c2[nH]1)CCCCC4 | -13% | 1% | 19µM* | 3% | 27% | 4%
Cc1cc(C)cc(NC(=O)Cn2c(C(F)(F)F)nc3ccccc32)c1 | -15% | nt | -1% | nt | nt | nt
O=C(Cn1cc(C(F)(F)F)ccc1=O)N/N=C/c1ccc(F)cc1 | 8% | -5% | -1% | 0% | -7% | -1%
CCc1ccc(Nc2nnc(SCC(=O)NC(=O)c3cccn3C)s2)cc1 | 11% | 1% | ? | -6% | ? | ?
O=C(O)c1ccc(/C=N/NC(=O)c2ccc3c(c2)OCCO3)cc1 | nt | 0% | 6.7µM* | 1% | ? | ?
O=C(O)Cc1ccc(-c2ccccc2-c2ccccc2)cc1 | -22% | -2% | 2% | -4% | 2% | 9%
CCOC(=O)c1ccc(NC(=O)CSc2nccn2-c2ccc(OCC)cc2)cc1 | -4% | nt | -7% | nt | nt | nt
O=C(CNC(=O)c1ccc(Cl)cc1Cl)OCCOc1ccccc1 | nt | 15% | 17µM* | 13% | ? | 7%
Oc1ccc(Cn2c(-c3ccc(O)cc3)nc3ccccc32)cc1 | -6%[9.22 µM] | nt | nt | nt | nt | nt
CCC(C)Sc1nc2c(c(=O)[nH]c(=O)n2C)n1CCc1ccccc1 (configuration not stated) | -11% | 2% | 2% | -3% | ? | -3%
Cc1ccc(C(=O)c2sc(Nc3ccccc3)c(S(=O)(=O)c3ccccc3)c2N)c(C)c1 | nt | nt | 2% | nt | nt | nt
N#C/C(=C/c1ccc(N2CCOCC2)o1)c1ccc(Cl)cc1 | ? | 3.5µM* | 8.5µM* | 2.8µM* | ? | ?
CC(C)(C)c1ccc(C(=O)Nc2nnc3n2CCS3)cc1 | nt | nt | 6µM* | nt | nt | nt
Cn1c(=O)n(C)c2cc([N+](=O)[O-])c(N3CCN(S(=O)(=O)c4ccccc4)CC3)cc21 | nt | -4% | 2% | -5% | 12µM* | -8%
COC(=O)c1cccc(NC(=O)NC23CC4CC(CC(C4)C2)C3)c1 | 11% | 21% | 9.5µM* | 24% | ? | ?
O=C1OCCN1C(=O)[C@H]1[C@H](c2ccc([N+](=O)[O-])cc2)C(c2ccc(F)cc2)=NN1c1ccc(Br)cc1 | nt | nt | nt | nt | ? | -3%
O=C(O)c1ccccc1C(=O)Nc1ccccn1 | -5% | -8% | 3% | 5% | 8% | 6%
O=C(Nc1cccc(NC(=O)c2ccccc2Cl)c1)c1ccc([N+](=O)[O-])o1 | nt | -16% | 21µM* | 4% | 23µM* | -20%

Assay outcomes deposited in PubChem by National Center for Advancing Translational Sciences (NCATS).
